# An excerpt weighted towards active compounds, which were near 2.4% of everything screened.
# AmpC det inh = Promiscuous and Specific Inhibitors of AmpC Beta-Lactamase (assay with detergent). P00811. purified AmpC, nitrocefin hydrolysis with detergent. Potency, µM (top dose mostly 28.7 µM), for inactives: at the highest dose activity change, negative = inhibition. 71,000 compounds, 0.09% hits. AID 584, 2007; active = well fitted curve in the direction sought with a large enough effect; inconclusive = small, poorly fitted or top-dose-only effect; also: % is scaled to controls: 0 for no effect and ±100 for the full control effect
# Target sequence (P00811 whole entry, looked up): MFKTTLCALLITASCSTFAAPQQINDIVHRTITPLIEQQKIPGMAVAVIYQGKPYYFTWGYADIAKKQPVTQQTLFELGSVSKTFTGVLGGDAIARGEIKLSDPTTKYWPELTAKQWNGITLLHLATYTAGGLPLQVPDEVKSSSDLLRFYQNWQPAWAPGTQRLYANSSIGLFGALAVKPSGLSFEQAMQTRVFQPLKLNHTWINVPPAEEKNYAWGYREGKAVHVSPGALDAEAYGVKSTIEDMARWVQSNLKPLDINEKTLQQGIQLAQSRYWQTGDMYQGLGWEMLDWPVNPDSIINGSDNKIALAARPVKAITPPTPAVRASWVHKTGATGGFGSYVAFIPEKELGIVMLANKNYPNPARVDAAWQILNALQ
#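 E. coli AmpC (5.3 nM) in 20 mM phosphate pH 7.0 with 0.01% Triton X-100, preincubated 15 min RT with compound; nitrocefin (2 uL of 800 uM stock) hydrolysis followed by 480 nm absorbance every 20 s over 4 min.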
# Prx2 Sm inh = Schistosoma Mansoni Peroxiredoxins (Prx2); S. mansoni Prx2 activity coupled to TGR/GSH (TGR is thioredoxin glutathione reductase), NADPH fluorescence loss, qHTS; Potency, µM; 65,000 compounds, 0.07% hits; AID 448, 2006
#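 qHTS, coupled TGR/Prx2 format; 15 min compound preincubation at RT; reaction started with H2O2 (2.5 mM aliquot); kinetic NADPH fluorescence decrease, ex 365/em 450 nm.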
# AmpC nodet inh = Promiscuous and Specific Inhibitors of AmpC Beta-Lactamase (assay without detergent); 71,000 compounds, 1.8% hits; AmpC nitrocefin hydrolysis, absorbance 480 nm, no detergent; P00811; Potency, µM (series often up to 28.7 µM), for the others: at the highest dose activity change, negative = inhibition; also: % of control where 0% means no effect
#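 AmpC, 20 mM phosphate pH 7.0; 15 min cpd preinc, RT; start with nitrocefin (800 uM stock); A480 kinetic read, 20 s intervals, 4 min. No-enzyme wells = negative control.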
# Anthrax LT inh = qHTS Assay for Anthrax Lethal Toxin Internalization; 70,000 compounds, 0.67% hits; Cells, anthrax lethal toxin internalization, FRET ratio (460/530); Potency, µM (titrated, usually from 40 µM), for the others: top-dose activity change, negative = inhibition, actives largely listed as inhibitors; also: % is scaled to controls: 0 for no effect and ±100 for the full control effect; nearly all actives have a fitted effect of over 50% in size
# Numbers without * were called inactive; i = inactive; ? = inconclusive; . = not tested or not shown; ! = not confirmed by another sample; [ ] = another dose, or the depositor's remark. Unless noted, calls follow the shape of the full dose curve. Potency is read from the fitted curve at half-maximal effect.
SMILES,AmpC det inh,Prx2 Sm inh,AmpC nodet inh,Anthrax LT inh
CC1(O)C(=O)C=C2C=C3CCCN3C=C2C1=O (stereo unspecified),.,.,.,-12%[8 µM]
OC(COc1ccc(Cl)c2ccccc12)CN1CCN(c2ccccn2)CC1 (stereo unspecified),7%,>57,84%,10µM*
CC(C)Cc1nnc(NS(=O)(=O)c2ccc(Cl)cc2)s1,25%,>57,4µM*[single pt active],-14%
Cc1nnc2ccc(N3CCN(c4ccccn4)CC3)nn12,15%,>57,4µM*[single pt active],-4%
Cc1ccc(-c2noc(CN3CCC(C(N)=O)CC3)n2)cc1,-2%,>57,-4%,-15%
COC(=O)Cc1ccc(NC(=O)c2ccc(Br)o2)cc1,-2%,>57,-1%,-8%
Cc1ccc(S(=O)(=O)Nc2ccc3nc(N)sc3c2)cc1,2%,>57,10µM*,-21%
N#Cc1ccc(CN2CCCC3(CCNCC3)C2)cc1,-1%,>57,4%,?
CCCCSc1c(C)c2cc3c(cc2[nH]c1=O)OCO3,-4%,>57,16µM*[single pt active],.
O=C(c1ccco1)N1CCN(c2nc3ccccc3n3nnnc23)CC1,21%,>57,40%,-4%
O=C(NCc1ccco1)C1CCN(c2ccc(N3CCOCC3)nn2)CC1,11%,>57,4µM*[single pt active],5%
Cc1ccc(-c2nn3c(C)nnc3s2)cc1NC(=O)COc1ccc(Cl)cc1,13%,>57,17%,-11%
COc1ccc(S(=O)(=O)Cc2ccc(C(=O)NC(C)C)o2)cc1,5%,>57,9%,0%
Cc1cccc(OCC(=O)NCc2ccncc2)c1C,11%,>57,3.2µM*[single pt active],-5%
CCOC(=O)N1CCN(S(=O)(=O)c2ccc3c(c2)oc(=O)n3C)CC1,-5%,>57,10%,.
CCN(CC)CCCCn1c(-c2ccccc2)nc2c(Nc3ccccc3)nc(C)nc21,15%,.,84%,16µM*
Cc1cc(NC(=O)CSc2c3c(nc4ccccc24)CCC3)no1,12%,>57,4µM*[single pt active],?
CC1=C(C(=O)NC(C)C)C2(CCC(C)CC2)OC1=O (stereo unspecified),19%,>57,4µM*[single pt active],-6%
CCc1ccc(-c2cn(-c3nc(C)cc(C)n3)c(=N)o2)cc1,12%,>57,19%,13µM*
CCN1CCN(CC(O)COc2ccc(C(C)=O)cc2)CC1 (stereo unspecified),14%,>57,4µM*[single pt active],-4%
CCCCN1C(=O)c2ccccc2C1C(=O)NC1CCCC1 (stereo unspecified),-2%,>57,-1%,4%
[N-]=[N+]=NCC(=O)c1c[nH]c(=O)[nH]c1=O,-2%[5.75 µM],>57,5%[5.75 µM],-2%[8 µM]
CCCCN(CC)S(=O)(=O)c1ccc(C(=O)Nc2nnc(-c3ccccc3Cl)o2)cc1,-1%,>57,6.3µM*,11%
CCCC1(CCC)C(=O)NC(=NCc2ccccc2)NC1=O,1%,>57,-10%,13µM*
C=C1CC[C@H](O)C/C1=C/C=C1\CCC[C@]2(C)[C@H]1CC[C@H]2[C@@H](C)/C=C\[C@@H](C)C(C)C,-5%[12.8 µM],>57,44%[12.8 µM],?
SMILES,AmpC det inh,Prx2 Sm inh,AmpC nodet inh,Anthrax LT inh
COc1ccccc1CNc1nc(-c2cccc(C#N)c2)nc2ccccc12,10%,>57,?,?
Cc1ccccc1-c1nccc(NCc2cccs2)n1,6%,>57,-4%,-3%
C/C(N)=C(/C#N)C(=O)CSc1nnc(COc2ccccc2Cl)o1,-5%,>57,3%,-5%
COc1cc(OC)c(NC2c3ccccc3C(=O)N2c2cc(C)ccn2)cc1Cl (stereo unspecified),9%,>57,82%,-10%
CN1C[C@@H](C(=O)N[C@]2(C)O[C@]3(O)[C@H]4CCCN4C(=O)[C@H](Cc4ccccc4)N3C2=O)C[C@H]2c3cccc4[nH]cc(c34)C[C@@H]21,-6%,>57,147%,13%
CCOc1ccc(C2C(C#N)=C(N)SC(N)=C2C#N)cc1OCC,-1%,>57,5%,1%
CCc1c(C)nc2cc(-c3ccc(OC)c(OC)c3)nn2c1N1CCCC1,-4%,>57,133%,-20%
O=C(NC1CCCc2ccccc21)C1CCN(c2c(N3CCCC3)c(=O)c2=O)CC1 (stereo unspecified),11%,>57,4µM*[single pt active],-5%
Cc1cc(C)cc(N(CC(=O)N2CCc3ccccc32)S(=O)(=O)c2c(C)noc2C)c1,11%,>57,4µM*[single pt active],2µM*
S=C(S)O[C@@H]1C[C@@H]2C[C@H]1[C@@H]1CCC[C@H]21,16µM*!,>57,16µM*!,?
N[C@@H](CNO)C(=O)O,-2%[5.75 µM],>57,0%[5.75 µM],-7%[8 µM]
O=C(COC(=O)c1ccccc1Nc1ccccc1)NCc1ccco1,11%,>57,-16%,13%
Cc1ccc(-c2nc(CS(=O)CC(=O)NCCN3CCCC3)c(C)o2)cc1 (stereo unspecified),15%,>57,4µM*[single pt active],10%
CC(Oc1ccc(Cl)cc1Cl)C(=O)Nc1ccncc1 (stereo unspecified),-3%,>57,19%,7.9µM*
COc1ccc(NC(=O)Nc2nnc(N3CCCCC3C)s2)cc1OC (stereo unspecified),19%,.,4µM*[single pt active],4%
C/C(CCC(=O)OC[C@@H]1O[C@H](C#Cc2ccccc2)C=C[C@@H]1Oc1ccc(C)cc1)=N/O[C@@H](C)CN1CCCCc2nc(C)c(C)cc21,.,.,.,5%[8 µM]
O=C(CCCCn1c(=O)[nH]c2ccccc2c1=O)N1CCN(c2cccc(C(F)(F)F)c2)CC1,-4%,>57,93%,?
O=C1[C@@H]2[C@H]3C(=CC[C@@H]2C(=O)N1Cc1ccccc1)C1(OCCCO1)[C@H]1O[C@@H]1[C@H]3O,.,.,.,-2%[8 µM]
COc1ccccc1S(=O)Cc1ccc(C(=O)NC2CCCC2)o1 (stereo unspecified),11%,>57,4µM*[single pt active],-19%
COc1ccc(CNC(=O)Cn2nc(C(F)(F)F)c3c2CCC3)cc1,-2%,>57,7%,-5%
Cc1noc(C)c1S(=O)(=O)N(CC(=O)NCc1ccc2c(c1)OCO2)c1ccc(C(C)C)cc1,6%,>57,-9%,5µM*
C[C@@]12C=CC(=O)C=C1CC[C@@H]1C2=CC[C@]2(C)[C@@H]1CC[C@H]2C(=O)CN1CCN(c2cc(N3CCCC3)nc(N3CCCC3)n2)CC1,0%,i,86%,16%
O=C(O)CC(CC(=O)Nc1nncs1)c1ccccc1 (stereo unspecified),-5%,>57,-21%,4%
Cc1cccc(CNc2ccnc(-c3cccc(C#N)c3)n2)c1,-3%,>57,29%,5µM*
COC(=O)c1ccc(C(NC(=O)OCc2ccccc2)/C(=C/[C@@H](C)C(=O)NCc2ccc(S(C)(=O)=O)cc2)c2cccnc2)cc1 (stereo partly specified),15%,.,123%,13%
Cc1cc(N2CCN(S(=O)(=O)c3ccc(Cl)cc3)CC2)c2ccccc2n1,-4%,.,123%,10µM*
CCc1c(C)nc2cc(-c3cc(OC)cc(OC)c3)nn2c1N1CCCC1,-1%,>57,88%,13µM*
O=c1c(-c2cccs2)nc2cncnc2n1Cc1ccccc1,2%,>57,0%,?
